Reference: the supplement of paper PMC10849652
Targets with a hit are over-represented here; the source holds about 7,900 in all. About 0.6% of all pairs of compound and target were hits.

Compound: COc1cc(Nc2ncc3c(n2)-c2ccc(Cl)cc2C(c2c(F)cccc2OC)=NC3)ccc1C(=O)O [alisertib]
Assay: log2 fold change, soluble protein after heating vs DMSO (PISA); higher = thermal stabilisation; K562 cells, 10 uM, 30 min; active = over 0.2 and 3.5 SD of the protein, either way, in both replicates (recomputed)
Procedure, shortened: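 For each measurement, 10 μM compound was applied for 30 min to K562 cells at 2×10^6 cells/mL. Aliquots were heated for 3 min across 48°C-58°C, pooled, and extracted in PBS with 0.5% NP-40 at 4°C; the supernatant after 21,000xg for 90 min was soluble protein. This was quantified by TMTpro 16plex LC-MS/MS with channel sums equalised, and thermal stability was reported relative to control samples from duplicates, on a log2 fold-change scale.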

Chain of UniProt Q8NEF9 (Q8NEF9 whole entry, looked up): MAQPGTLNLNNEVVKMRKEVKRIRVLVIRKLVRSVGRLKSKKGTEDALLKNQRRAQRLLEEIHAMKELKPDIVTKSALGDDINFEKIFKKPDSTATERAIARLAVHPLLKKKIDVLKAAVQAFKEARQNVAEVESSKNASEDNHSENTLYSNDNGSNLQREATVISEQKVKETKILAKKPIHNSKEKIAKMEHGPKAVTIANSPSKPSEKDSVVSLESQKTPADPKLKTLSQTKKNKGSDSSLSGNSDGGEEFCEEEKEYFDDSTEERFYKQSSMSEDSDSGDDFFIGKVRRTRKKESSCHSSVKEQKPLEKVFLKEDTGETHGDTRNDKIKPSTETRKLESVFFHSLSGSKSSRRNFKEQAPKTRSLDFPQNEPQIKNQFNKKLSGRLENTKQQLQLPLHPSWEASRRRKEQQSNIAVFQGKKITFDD
Chain of UniProt Q8N0X7 (Q8N0X7 whole entry, looked up): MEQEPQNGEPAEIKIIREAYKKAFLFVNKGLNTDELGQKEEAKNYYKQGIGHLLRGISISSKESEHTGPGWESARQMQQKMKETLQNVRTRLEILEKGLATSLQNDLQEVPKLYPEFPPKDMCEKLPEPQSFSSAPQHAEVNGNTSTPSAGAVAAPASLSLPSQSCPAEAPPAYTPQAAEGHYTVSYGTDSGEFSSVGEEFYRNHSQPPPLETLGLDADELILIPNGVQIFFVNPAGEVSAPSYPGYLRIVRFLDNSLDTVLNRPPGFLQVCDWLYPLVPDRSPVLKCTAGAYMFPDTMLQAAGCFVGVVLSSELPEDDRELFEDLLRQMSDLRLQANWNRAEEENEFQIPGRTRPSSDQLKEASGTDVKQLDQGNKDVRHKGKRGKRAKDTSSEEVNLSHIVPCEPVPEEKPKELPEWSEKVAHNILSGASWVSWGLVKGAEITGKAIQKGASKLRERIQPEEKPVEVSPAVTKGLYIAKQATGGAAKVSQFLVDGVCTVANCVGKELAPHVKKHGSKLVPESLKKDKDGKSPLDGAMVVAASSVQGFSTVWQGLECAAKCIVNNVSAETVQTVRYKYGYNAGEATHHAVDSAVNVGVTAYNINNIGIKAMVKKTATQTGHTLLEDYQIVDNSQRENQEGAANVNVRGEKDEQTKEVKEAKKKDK
Chain of UniProt Q6YHU6 (Q6YHU6 whole entry, looked up): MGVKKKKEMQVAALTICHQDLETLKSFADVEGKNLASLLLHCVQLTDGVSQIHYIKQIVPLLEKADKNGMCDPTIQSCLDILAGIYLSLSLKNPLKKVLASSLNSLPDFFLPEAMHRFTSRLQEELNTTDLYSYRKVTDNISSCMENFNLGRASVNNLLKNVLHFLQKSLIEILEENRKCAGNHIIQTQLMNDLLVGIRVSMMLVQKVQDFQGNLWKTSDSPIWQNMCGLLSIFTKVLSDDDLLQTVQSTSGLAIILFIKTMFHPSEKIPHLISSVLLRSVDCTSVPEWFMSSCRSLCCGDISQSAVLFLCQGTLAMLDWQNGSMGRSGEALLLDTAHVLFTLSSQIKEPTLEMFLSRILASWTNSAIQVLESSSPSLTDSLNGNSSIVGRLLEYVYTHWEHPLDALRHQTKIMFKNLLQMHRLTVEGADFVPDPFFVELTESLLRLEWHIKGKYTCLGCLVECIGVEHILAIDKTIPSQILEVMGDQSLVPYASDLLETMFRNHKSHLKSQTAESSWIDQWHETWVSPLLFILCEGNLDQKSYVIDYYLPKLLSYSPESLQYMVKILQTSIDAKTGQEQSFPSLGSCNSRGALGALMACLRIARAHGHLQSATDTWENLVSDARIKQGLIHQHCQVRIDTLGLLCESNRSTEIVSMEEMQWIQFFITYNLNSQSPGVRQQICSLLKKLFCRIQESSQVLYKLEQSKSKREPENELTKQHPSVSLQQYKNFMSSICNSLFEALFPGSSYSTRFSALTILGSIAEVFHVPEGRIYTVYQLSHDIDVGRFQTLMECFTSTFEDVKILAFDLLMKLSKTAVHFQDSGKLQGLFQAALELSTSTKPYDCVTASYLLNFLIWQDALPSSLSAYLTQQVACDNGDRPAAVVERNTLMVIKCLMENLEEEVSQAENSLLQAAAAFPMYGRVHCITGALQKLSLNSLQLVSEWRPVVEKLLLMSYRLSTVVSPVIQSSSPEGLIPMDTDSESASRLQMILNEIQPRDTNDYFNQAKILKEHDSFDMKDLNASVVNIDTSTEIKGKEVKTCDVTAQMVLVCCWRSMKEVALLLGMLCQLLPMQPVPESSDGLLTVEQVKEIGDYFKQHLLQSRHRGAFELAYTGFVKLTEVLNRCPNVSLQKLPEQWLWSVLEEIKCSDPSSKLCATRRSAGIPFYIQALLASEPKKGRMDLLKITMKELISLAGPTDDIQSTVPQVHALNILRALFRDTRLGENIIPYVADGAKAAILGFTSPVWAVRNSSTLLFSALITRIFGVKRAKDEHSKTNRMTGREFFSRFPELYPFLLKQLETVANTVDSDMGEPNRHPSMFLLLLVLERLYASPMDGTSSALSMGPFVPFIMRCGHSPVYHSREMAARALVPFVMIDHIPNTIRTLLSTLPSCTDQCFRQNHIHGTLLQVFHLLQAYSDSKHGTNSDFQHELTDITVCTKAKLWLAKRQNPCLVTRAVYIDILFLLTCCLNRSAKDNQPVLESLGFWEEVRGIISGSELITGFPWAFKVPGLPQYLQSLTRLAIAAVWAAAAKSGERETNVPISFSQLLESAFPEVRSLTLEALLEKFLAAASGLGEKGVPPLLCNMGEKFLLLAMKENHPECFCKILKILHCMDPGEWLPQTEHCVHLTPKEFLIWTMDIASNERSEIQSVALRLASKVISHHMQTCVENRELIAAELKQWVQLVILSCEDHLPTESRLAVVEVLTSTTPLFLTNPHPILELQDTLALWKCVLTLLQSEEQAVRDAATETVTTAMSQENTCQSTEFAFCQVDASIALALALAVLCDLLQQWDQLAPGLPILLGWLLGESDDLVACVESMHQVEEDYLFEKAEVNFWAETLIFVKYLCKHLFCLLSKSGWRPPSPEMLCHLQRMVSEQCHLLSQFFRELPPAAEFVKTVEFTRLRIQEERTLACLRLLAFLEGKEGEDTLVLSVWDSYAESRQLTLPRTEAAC
Chain of UniProt Q9H4I9 (Q9H4I9 whole entry, looked up): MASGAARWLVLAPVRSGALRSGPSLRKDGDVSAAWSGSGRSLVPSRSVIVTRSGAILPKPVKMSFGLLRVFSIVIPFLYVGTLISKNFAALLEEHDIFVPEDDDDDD
Chain of UniProt Q969X1 (Q969X1 whole entry, looked up): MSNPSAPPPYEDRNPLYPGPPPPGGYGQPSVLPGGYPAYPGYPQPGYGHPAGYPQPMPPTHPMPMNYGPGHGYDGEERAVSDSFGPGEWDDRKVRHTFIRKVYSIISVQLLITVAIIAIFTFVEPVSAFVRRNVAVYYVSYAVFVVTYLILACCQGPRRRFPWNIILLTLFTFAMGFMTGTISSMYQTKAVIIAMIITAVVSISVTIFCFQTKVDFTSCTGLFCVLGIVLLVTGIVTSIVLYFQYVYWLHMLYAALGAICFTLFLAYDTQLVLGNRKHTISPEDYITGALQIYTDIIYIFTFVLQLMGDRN
Chain of UniProt Q9NRS6 (Q9NRS6 whole entry, looked up): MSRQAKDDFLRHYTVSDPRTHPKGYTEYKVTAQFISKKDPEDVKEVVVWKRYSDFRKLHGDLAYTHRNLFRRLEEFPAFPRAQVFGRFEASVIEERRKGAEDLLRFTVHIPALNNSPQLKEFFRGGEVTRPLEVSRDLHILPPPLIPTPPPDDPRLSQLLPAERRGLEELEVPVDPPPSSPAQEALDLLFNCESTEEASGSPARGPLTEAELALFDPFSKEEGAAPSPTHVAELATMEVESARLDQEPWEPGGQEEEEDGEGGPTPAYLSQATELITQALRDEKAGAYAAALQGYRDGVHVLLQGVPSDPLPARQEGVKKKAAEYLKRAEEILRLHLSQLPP
Chain of UniProt Q13247 (Q13247 whole entry, looked up): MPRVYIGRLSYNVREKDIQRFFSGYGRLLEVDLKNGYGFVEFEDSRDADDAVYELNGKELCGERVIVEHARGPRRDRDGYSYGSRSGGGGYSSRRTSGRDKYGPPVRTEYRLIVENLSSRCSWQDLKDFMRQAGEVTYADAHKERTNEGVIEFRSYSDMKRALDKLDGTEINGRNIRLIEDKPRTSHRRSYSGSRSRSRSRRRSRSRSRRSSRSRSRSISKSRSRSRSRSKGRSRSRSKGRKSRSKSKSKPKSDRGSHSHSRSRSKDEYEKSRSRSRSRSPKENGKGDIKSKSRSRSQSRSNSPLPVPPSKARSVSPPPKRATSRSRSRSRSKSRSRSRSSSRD
Chain of UniProt Q15527 (Q15527 whole entry, looked up): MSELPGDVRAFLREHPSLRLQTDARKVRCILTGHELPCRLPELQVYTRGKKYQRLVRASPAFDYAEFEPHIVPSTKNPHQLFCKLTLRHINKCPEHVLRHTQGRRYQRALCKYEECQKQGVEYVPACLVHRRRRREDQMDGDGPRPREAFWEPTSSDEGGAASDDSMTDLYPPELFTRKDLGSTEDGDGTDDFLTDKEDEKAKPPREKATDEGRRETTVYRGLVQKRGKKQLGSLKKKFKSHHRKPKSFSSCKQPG
Chain of UniProt Q15005 (Q15005 whole entry, looked up): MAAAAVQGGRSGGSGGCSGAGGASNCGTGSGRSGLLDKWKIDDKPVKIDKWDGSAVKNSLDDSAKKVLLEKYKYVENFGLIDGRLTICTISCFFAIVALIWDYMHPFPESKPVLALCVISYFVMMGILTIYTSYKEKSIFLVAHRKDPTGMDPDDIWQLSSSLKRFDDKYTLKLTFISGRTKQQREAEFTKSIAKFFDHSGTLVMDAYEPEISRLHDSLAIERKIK
Chain of UniProt Q9P016 (Q9P016 whole entry, looked up): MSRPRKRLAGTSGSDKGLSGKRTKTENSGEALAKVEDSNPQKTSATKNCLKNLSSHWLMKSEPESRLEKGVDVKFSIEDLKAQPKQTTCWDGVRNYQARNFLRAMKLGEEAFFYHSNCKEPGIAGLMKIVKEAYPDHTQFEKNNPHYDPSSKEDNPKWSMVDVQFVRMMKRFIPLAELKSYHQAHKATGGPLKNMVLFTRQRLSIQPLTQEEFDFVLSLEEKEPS

log2 fold change, inactive:
SLC44A2 isoform 2 (UniProt Q8IWA5) -0.118
STK38L (UniProt Q9Y2H1) 0.037
SLC35F6 (UniProt Q8N357) -0.052
SLC27A1 (UniProt Q6PCB7) 0.004
SRSF6 (UniProt Q13247) -0.105
TENT5C (UniProt Q5VWP2) 0
TMBIM1 (UniProt Q969X1) -0.018
SNRNP40 (UniProt Q96DI7) -0.054
SPART (UniProt Q8N0X7) -0.009
SRSF4 (UniProt Q08170) -0.137
SMDT1 (UniProt Q9H4I9) -0.058
SNX1 (UniProt Q13596) -0.003
THADA (UniProt Q6YHU6) -0.022
TACC2 (UniProt O95359) 0.1
SRFBP1 (UniProt Q8NEF9) -0.027
SYNE1 (UniProt Q8NF91) 0.002
STARD3 (UniProt Q14849) 0.018
SNX15 (UniProt Q9NRS6) -0.027
SRCAP (UniProt Q6ZRS2) -0.091
THYN1 (UniProt Q9P016) -0.065
SURF2 (UniProt Q15527) -0.133
TANGO6 (UniProt Q9C0B7) 0.032
SPCS2 (UniProt Q15005) 0.008
